{"source": "PubChem BioAssay", "data": [{"target": "Left-right determination factor 2 (Homo sapiens) (UniProt O00292)", "sequence (O00292 whole entry, looked up)": "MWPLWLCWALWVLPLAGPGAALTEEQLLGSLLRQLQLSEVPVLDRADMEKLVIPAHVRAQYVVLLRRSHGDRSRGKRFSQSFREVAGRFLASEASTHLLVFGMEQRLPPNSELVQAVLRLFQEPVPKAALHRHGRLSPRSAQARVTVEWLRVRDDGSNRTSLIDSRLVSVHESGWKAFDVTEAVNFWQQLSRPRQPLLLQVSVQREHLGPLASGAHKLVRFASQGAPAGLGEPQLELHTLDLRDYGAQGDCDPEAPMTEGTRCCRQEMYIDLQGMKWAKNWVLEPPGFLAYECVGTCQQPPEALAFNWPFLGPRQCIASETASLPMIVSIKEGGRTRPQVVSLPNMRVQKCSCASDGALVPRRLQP", "assay": "small molecules binding LEFTY2 protein – biochemical, small-molecule microarray, 635 nm fluorescence scan, primary screen (AID 1110)", "settings": "higher = more signal", "values": [{"smiles": "CC(C)(C)OC(=O)CC[C@]1(C(=O)N2CCOCC2)N=C(c2ccc(OCCCO)cc2)O[C@H]1c1ccccc1CN=[N+]=[N-]", "composite z-score": -0.457}, {"smiles": "CC(c1ccccc1)C(O)C1C=CC2C(=O)N(c3ccccc3)C(=O)C2N1Nc1ccc(C#N)cc1", "note": "(stereo not drawn)", "composite z-score": 0.8}, {"smiles": "COc1ccc(CCNC(=O)[C@@]2(Sc3ccc(C)cc3)CC(=O)N(Cc3cc(C(F)(F)F)cc(C(F)(F)F)c3)[C@@H]2c2ccc(CO)cc2)cc1", "composite z-score": -2.47}, {"smiles": "CCOC(=O)C[C@H]1[C@H](OC(=O)c2cc3ccccc3oc2=O)[C@@H](NC(=O)C2CCCCC2)c2cc(OCCCO)ccc2N1C(=O)Cc1ccc(OC)cc1", "composite z-score": 0.304}, {"smiles": "CC1CC/C=C\\[C@H]2OC34C=CCN(CCN5CCOCC5)C(=O)[C@H]3N(CCCCCCO)C(=O)[C@@H]4C2C(=O)O1", "note": "(stereo partly drawn)", "composite z-score": -1.12}, {"smiles": "CCOC(=O)C1=CC[C@@H](c2ccc(F)cc2)N(S(=O)(=O)c2ccc(C)cc2)[C@H]1c1ccc([N+](=O)[O-])cc1", "composite z-score": -0.248}, {"smiles": "COC(=O)[C@@]1(Cc2ccc(OC)cc2)[C@@H]2[C@@H](CC(=O)[C@H]2CC(=O)C(=O)N2CCCC2)CN1C(=O)c1ccccc1", "composite z-score": 0.352}, {"smiles": "C=CCNC(=O)[C@H]1[C@@H]2C(=O)O[C@@H](c3ccccc3)[C@@H](c3ccccc3)N2[C@@H](c2ccc(O)cc2)[C@]12C(=O)Nc1ccc(C#CC3=CCCCC3)cc12", "composite z-score": 0.71}, {"smiles": "COC(=O)Cn1c(C(=O)N(C)C)cc2c1C[C@H]1CN(C(=O)c3ccccc3)[C@@](Cc3ccc(OC)cc3)(C(=O)OC)[C@@H]21", "composite z-score": -0.212}, {"smiles": "O=C1O[C@@H](c2ccccc2)[C@@H](c2ccccc2)N2[C@@H](c3ccc(O)cc3)[C@]3(C(=O)Nc4ccc(C#CC5=CCCCC5)cc43)[C@@H](C(=O)N3CCCCCCC3)[C@H]12", "composite z-score": 0.455}, {"smiles": "CC(C)C[C@H]1NC(=O)[C@@]23C(=O)N[C@@H](Cc4ccccc4)C2[C@H](C)[C@@]2(C)O[C@H]2C3/C=C/C/C=C\\CNC(=O)[C@@H]2CCCN2C1=O", "note": "(stereo partly drawn)", "composite z-score": 0.459}, {"smiles": "C#CCN(C/C=C/c1ccccc1)[C@H](CO[Si](C)(C)C(C)(C)C)c1ccccc1", "composite z-score": 0.301}, {"smiles": "COC(=O)C1(CC(C)C)C=C2C(=C(C(C)C)C(=O)C2C)CN1", "note": "(stereo not drawn)", "composite z-score": -0.975}, {"smiles": "CC=CC(O)C1C=CC2C(=O)N(C)C(=O)C2N1NC(=O)OC(C)(C)C", "note": "(stereo not drawn)", "composite z-score": 0.478}, {"smiles": "COc1cc2c(cc1O)C(C1CC1)N(Cc1ccc([N+](=O)[O-])o1)CC2", "note": "(stereo not drawn)", "composite z-score": -0.423}, {"smiles": "CC(C)C[C@H]1NC(=O)[C@@H](C)NC(=O)[C@@]23C(=O)N[C@@H](Cc4ccccc4)C2[C@H](C)[C@@]2(C)O[C@H]2C3/C=C/C/C=C\\CNC1=O", "note": "(stereo partly drawn)", "composite z-score": 0.137}, {"smiles": "COCCOC(=O)N1C(=O)[C@@]2(c3cc(C#Cc4ccc(OC)cc4)ccc31)[C@H](C(=O)N1CCCCCCC1)[C@H]1C(=O)O[C@H](c3ccccc3)[C@H](c3ccccc3)N1[C@@H]2c1ccccc1OCCO", "composite z-score": 0.647}, {"smiles": "CCCCN1CC=CC23O[C@@H]4C=CCOC(=O)[C@@H]4[C@H]2C(=O)N(C(CO)C(C)C)[C@@H]3C1=O", "note": "(stereo partly drawn)", "composite z-score": -0.383}, {"smiles": "C[C@H]1NC(=O)C([C@@H](C)OCc2ccccc2)NC(=O)[C@@]23C(=O)N[C@@H](Cc4ccccc4)C2[C@H](C)[C@@]2(C)O[C@H]2C3/C=C/C/C=C\\CNC1=O", "note": "(stereo partly drawn)", "composite z-score": 0.39}, {"smiles": "C=CCC(OC(C)=O)[C@@H]1[C@@H](N(Cc2cc3ccccc3o2)C(=O)c2cccc3ccccc23)c2cc(OCCCO)ccc2N1C(=O)c1ccc2ccccc2c1", "note": "(stereo partly drawn)", "composite z-score": -0.338}, {"smiles": "NC(=O)NCC#Cc1ccc2c(c1)[C@]1(C(=O)N2)[C@H](C(=O)N2CCCCCCC2)[C@H]2C(=O)O[C@H](c3ccccc3)[C@H](c3ccccc3)N2[C@@H]1c1ccc(O)cc1", "composite z-score": 0.953}, {"smiles": "[N-]=[N+]=NCc1ccccc1[C@H]1OC(c2ccc(OCCCO)cc2)=N[C@@]1(Cc1ccccc1)C(=O)N1CCOCC1", "composite z-score": 0.335}, {"smiles": "CC(C)=CCN(C(=O)C#Cc1ccccc1)[C@H](CO)c1ccccc1", "composite z-score": 0.379}, {"smiles": "CCCC=C(CCC)[C@@H](NC(=O)c1ccco1)c1ccc(C(=O)OC)cc1", "composite z-score": 0.177}, {"smiles": "CN(C)CCCCNC(=O)[C@H]1C[C@H]2C(=O)NCC(=O)N2[C@H]1c1cccc(OCCO)c1", "composite z-score": -0.443}, {"smiles": "N#Cc1ccc(C(O)C2C=CC3C(=O)NC(=O)C3N2Nc2ccccn2)cc1", "note": "(stereo not drawn)", "composite z-score": 0.286}, {"smiles": "C=CCC(OC(C)=O)[C@@H]1[C@@H](N(Cc2ccc(-c3cccc(C(F)(F)F)c3)o2)C(=O)Cc2ccc(F)cc2)c2cc(OCCCO)ccc2N1C(=O)c1ccc2ccccc2c1", "note": "(stereo partly drawn)", "composite z-score": -0.72}, {"smiles": "COCCOC(=O)N1C(=O)[C@@]2(c3cc(C#CC4(O)CCCCCC4)ccc31)[C@H](c1ccc(OCCO)cc1)N1[C@H](c3ccccc3)[C@H](c3ccccc3)OC(=O)[C@H]1[C@@H]2C(=O)N1CCCCCCC1", "composite z-score": 0.725}]}]}
